Experimental data as given in PubChem BioAssay.
For part of these data: Results with a measured potency or affinity are listed apart. Calls of active or inactive are those of the source.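 The calls were made as follows, unless noted: active = primary screen inhibitor hit that blocks the TRPC4 channel at some tested dose, yielding a dose curve; inactive = the rest.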

Experiments:
[1] = system: TRPC4 beta (transient receptor potential cation channel C4), mouse; test: activators of mouse TRPC4 channel, confirmation, cell-based, Fluo4 calcium, HEK293 TRPC4beta/mu-opioid, duplicates, 10 µM (AID 2426;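 active = fluorescence ratio normalized to control raised more than 50% in primary screen plus both repeat runs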;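 as to activation: percent rise of integrated ratio over buffer wells lacking compound which define 0%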); settings: Fluo4 calcium fluorescence, at 10 µM; stronger effect = higher value
[2] = system: transient receptor potential cation channel C4 beta (TRPC4), mouse; test: activators of mouse TRPC4 channel, confirmation, cell-based, second round, Fluo4, HEK293 TRPC4beta/mu-opioid, 1 µM (AID 2461;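 active = primary screen active and over 50% activation in each of two duplicate runs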;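 as to activation: 0% = wells without test compound as baseline of integrated fluorescence ratio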); settings: Fluo4 calcium fluorescence, at 1 µM; stronger effect = higher value
[3] = system: TRPC4 (transient receptor potential cation channel C4 beta), mouse; test: positive allosteric modulators of mouse TRPC4, confirmation, cell-based, second round, Fluo-4, HEK293 TRPC4beta/mu-opioid, 1 µM (AID 2554;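 active = primary screen hit whose fluorescence ratio, in both repeats, exceeds the weak agonist control mean by 3 SD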); settings: DAMGO EC20, Fluo-4 calcium flux, at 1 µM; stronger effect = higher value
[4] = system: TRPC4 beta (transient receptor potential cation channel C4), mouse; test: positive allosteric modulators of mouse TRPC4, confirmation, cell-based, Fluo-4, HEK293 TRPC4beta/mu-opioid (AID 2555;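 active = primary screen hit whose calcium fluorescence ratio, in both repeats, exceeds the weak agonist control mean by 3 SD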); settings: DAMGO EC20, Fluo-4 calcium flux, at 10 µM; stronger effect = higher value
[5] = target: Short transient receptor potential channel 4 (Mus musculus) (UniProt Q9QUQ5); test: inhibitors of mouse TRPC4 channel, confirmation, cell-based, Fluo4, HEK293 TRPC4beta/mu-opioid (AID 2636;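 active = calcium signal cut by more than 3 SD below the full-agonist control yet still positive, in both repeats and the earlier primary screen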); settings: DAMGO, Fluo4 calcium flux, at 10 µM; stronger effect = higher value
Short transient receptor potential channel 4 (Mus musculus), sequence (Q9QUQ5 whole entry, looked up): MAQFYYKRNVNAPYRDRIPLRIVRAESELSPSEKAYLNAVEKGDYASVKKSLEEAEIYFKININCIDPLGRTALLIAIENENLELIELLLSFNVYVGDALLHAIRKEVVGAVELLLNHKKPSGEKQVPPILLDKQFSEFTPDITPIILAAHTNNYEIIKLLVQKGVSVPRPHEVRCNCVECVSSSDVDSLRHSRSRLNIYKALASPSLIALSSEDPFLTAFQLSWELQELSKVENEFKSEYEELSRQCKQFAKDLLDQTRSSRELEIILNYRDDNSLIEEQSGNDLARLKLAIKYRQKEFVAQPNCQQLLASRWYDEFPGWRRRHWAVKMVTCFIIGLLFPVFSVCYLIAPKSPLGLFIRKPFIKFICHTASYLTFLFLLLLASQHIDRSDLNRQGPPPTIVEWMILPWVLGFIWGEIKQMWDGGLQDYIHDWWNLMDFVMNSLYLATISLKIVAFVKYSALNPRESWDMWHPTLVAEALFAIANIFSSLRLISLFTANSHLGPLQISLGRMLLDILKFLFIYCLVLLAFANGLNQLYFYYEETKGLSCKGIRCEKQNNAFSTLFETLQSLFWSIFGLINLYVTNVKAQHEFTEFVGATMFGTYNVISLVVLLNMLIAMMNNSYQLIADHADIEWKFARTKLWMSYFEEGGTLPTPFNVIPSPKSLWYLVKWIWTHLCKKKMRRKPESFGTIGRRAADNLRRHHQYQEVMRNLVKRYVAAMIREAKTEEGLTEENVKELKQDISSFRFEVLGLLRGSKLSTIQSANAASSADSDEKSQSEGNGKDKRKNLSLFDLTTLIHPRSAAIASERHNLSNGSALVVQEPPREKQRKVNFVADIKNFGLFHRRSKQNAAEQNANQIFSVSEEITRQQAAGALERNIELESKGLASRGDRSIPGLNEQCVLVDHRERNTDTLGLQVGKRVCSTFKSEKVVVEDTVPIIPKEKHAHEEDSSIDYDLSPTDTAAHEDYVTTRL

[6] = target: Short transient receptor potential channel 4 (Mus musculus) (UniProt Q9QUQ5); test: inhibitors of mouse TRPC4 channel, confirmation, cell-based, second round, Fluo4, HEK293 TRPC4beta/mu-opioid, 1 µM (AID 2637;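 active = calcium signal ratio cut to more than 3 SD under the fully stimulated control mean yet still positive, in both repeats and the primary screen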); settings: Fluo4 calcium flux, DAMGO, at 1 µM; stronger effect = higher value
[7] = target: Short transient receptor potential channel 4 (Mus musculus) (UniProt Q9QUQ5); test: TRPC4 positive allosteric modulators, dose response, cell-based, HEK293 TRPC4/mu-opioid, Fluo-4 calcium, EC20 DAMGO (AID 434941;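 active = earlier screen potentiator hit that boosts the TRPC4 ion channel at some dose, with a dose response; inactive = no potentiation, no dose response, or not a prior hit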;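 also: calcium entry triggered by an EC20 dose of DAMGO at the co-expressed mu-opioid receptor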)
[8] = target: Short transient receptor potential channel 4 (Mus musculus) (UniProt Q9QUQ5); test: mouse TRPC4 channel inhibitors, dose response, cell-based, HEK293 TRPC4/mu-opioid, Fluo-4 calcium (AID 434942)
[9] = target: Short transient receptor potential channel 6 (Mus musculus) (UniProt Q61143); test: inhibition of mouse TRPC6 channel, confirmation, selectivity assay for TRPC4 inhibitor project, cell-based, HEK293, membrane potential dye, duplicate (AID 434948;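 active = active in primary screen and both duplicates, each dropping signal beyond three positive-control SD with fluorescence still positive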); settings: HEK293 TRPC6, membrane potential dye fluorescence, at 10 µM, stimulated with maximal-effect acetylcholine; stronger effect = higher value
Short transient receptor potential channel 6 (Mus musculus), sequence (Q61143 whole entry, looked up): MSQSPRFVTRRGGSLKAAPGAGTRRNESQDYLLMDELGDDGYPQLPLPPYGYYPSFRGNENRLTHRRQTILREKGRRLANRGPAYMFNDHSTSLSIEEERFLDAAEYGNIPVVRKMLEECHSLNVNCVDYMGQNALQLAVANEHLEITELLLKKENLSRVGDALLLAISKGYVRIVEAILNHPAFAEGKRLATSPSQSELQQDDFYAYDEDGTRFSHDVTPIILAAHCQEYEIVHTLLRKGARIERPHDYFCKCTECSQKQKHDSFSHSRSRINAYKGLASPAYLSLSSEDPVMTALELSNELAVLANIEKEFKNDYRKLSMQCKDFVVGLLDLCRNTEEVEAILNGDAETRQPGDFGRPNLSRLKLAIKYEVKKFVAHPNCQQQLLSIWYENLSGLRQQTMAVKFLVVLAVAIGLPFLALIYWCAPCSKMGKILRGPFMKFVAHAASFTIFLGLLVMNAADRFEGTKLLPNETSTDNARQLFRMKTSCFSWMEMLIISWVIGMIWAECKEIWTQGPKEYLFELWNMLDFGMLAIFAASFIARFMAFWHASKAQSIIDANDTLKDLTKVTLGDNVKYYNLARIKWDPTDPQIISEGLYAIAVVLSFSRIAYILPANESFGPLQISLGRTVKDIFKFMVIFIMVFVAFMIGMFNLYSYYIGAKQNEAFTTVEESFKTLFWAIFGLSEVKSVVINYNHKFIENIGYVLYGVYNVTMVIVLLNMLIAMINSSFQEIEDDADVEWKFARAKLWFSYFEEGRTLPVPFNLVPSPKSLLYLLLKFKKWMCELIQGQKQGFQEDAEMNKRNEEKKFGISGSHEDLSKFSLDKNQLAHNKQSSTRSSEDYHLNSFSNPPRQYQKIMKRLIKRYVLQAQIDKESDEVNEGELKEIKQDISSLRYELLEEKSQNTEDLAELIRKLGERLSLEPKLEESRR

[10] = target: Short transient receptor potential channel 6 (Mus musculus) (UniProt Q61143); test: activation of mouse TRPC6 channel, confirmation, selectivity assay for TRPC4 activator project, cell-based, HEK293, membrane potential dye, duplicate (AID 434950;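 active = membrane potential signal rise above negative control mean plus 3 SD in both duplicates, also active in the earlier TRPC4 screen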;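 as to activation: 0% = buffer only wells and 100% = acetylcholine maximal-effect wells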); settings: HEK293 TRPC6, membrane potential fluorescence, at 10 µM; stronger effect = higher value
[11] = target: Short transient receptor potential channel 6 (Mus musculus) (UniProt Q61143); test: TRPC6 potentiation by TRPC4 potentiator hits, confirmation, selectivity assay for TRPC4 potentiator project, HEK293 cells, membrane potential dye, duplicate (AID 434952;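 active = compound raising the membrane signal above positive-control mean plus 3 SD in both repeats, and a primary screen hit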); settings: HEK293 TRPC6, membrane potential dye fluorescence, at 10 µM, maximal acetylcholine added after compound; stronger effect = higher value
[12] = target: Short transient receptor potential channel 4 (Mus musculus) (UniProt Q9QUQ5); test: calcium flux activators in TRPC4/5HT1a cells, counter-screen for TRPC4 activator project, cell-based, second counter screen, HEK293 TRPC4/5HT1a, Fluo-4 (AID 434977;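 active = calcium signal rise above buffer-control mean plus 5 SD in both duplicates, and also a hit in the primary screen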;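 as to activation: plate controls were assay buffer for no effect and maximal serotonin response for full effect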); settings: Fluo-4 calcium flux, at 10 µM; stronger effect = higher value
[13] = calcium flux inhibitors in TRPC4/5HT1a cells, confirmation, counter-screen for TRPC4 inhibitor project, cell-based, second counter screen, HEK293 TRPC4/5HT1a, Fluo-4 (AID 434978;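 active = primary screen active whose calcium signal fell more than 3 SD beyond the full-serotonin control mean in both duplicate plates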;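 also: serotonin given first at submaximal then at maximal dose after compound preincubation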); settings: Fluo-4 calcium flux, at 10 µM, serotonin added to trigger calcium flux; stronger effect = higher value
[14] = system: TRPC4 (mouse), co-expressed with 5HT1a in HEK293; test: calcium flux potentiators in TRPC4/5HT1a cells, confirmation, counter-screen for TRPC4 potentiator project, cell-based, second counter screen, HEK293 TRPC4/5HT1a, Fluo-4 (AID 434979;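 active = signal rise over 3 SD above mean of control wells given weak agonist, in both repeats and first screen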); settings: Fluo-4 calcium flux, at 10 µM, serotonin added at its EC20 dose; stronger effect = higher value
[15] = calcium flux activation in mu-opioid HEK293 cells, confirmation, counter-screen for TRPC4 activator project, cell-based, HEK293 mu-opioid receptor line (AID 449723;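 active = hit in primary screen, with calcium signal over 5 SD above buffer well mean in both duplicates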;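 also: counter screen cells carry the mu-opioid receptor alone and lack TRPC4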); settings: Fluo-4 calcium fluorescence, at 10 µM; stronger effect = higher value
[16] = calcium flux enhancement in mu-opioid HEK293 cells, confirmation, counter-screen for TRPC4 allosteric potentiator project, cell-based, HEK293 mu-opioid receptor line (AID 449724;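 active = calcium signal rise more than 3 SD above the low-dose agonist control mean, in both duplicate plates and the primary screen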); settings: Fluo-4 calcium flux, at 10 µM, compound added before EC20 DAMGO stimulus; stronger effect = higher value

SMILES | activation [1] | outcome [2] | outcome [3] | outcome [4] | outcome [5] | outcome [6] | outcome [7] | outcome [8] | outcome [9] | outcome [10] | outcome [11] | activation [12] | outcome [13] | outcome [14] | outcome [15] | outcome [16] | activation [2] | activation [10] | outcome [12] | outcome [1]
Cc1csc2c(N3CCN(C(=O)Nc4ccc(OC(F)(F)F)cc4)CC3)ncnc12 | 75% (active) | inactive | inactive | inactive | inactive | inactive | inactive | inactive | inactive | inactive | inactive | 43.3% (active) | inactive | inactive | inactive | inactive | – | – | – | –
COc1ccc2nc(SCCN(C)C)[nH]c2c1 | 108% (active) | – | inactive | inactive | inactive | inactive | inactive | inactive | inactive | inactive | inactive | 35.7% (active) | inactive | inactive | inactive | inactive | 87% (active) | – | – | –
Cc1ccc(C)c(NC(=S)NCC(c2ccccc2)N(C)C)c1 (stereo not given) | 260% (active) | – | inactive | inactive | inactive | inactive | inactive | inactive | inactive | – | inactive | 93.2% (active) | inactive | inactive | inactive | inactive | 127% (active) | 49% (active) | – | –
COc1ccc(C(CNC(=O)c2ccccc2SC)N(C)C)cc1 (stereo not given) | 99% (active) | inactive | inactive | inactive | inactive | inactive | inactive | inactive | inactive | – | inactive | – | inactive | inactive | inactive | inactive | – | 56% (active) | inactive | –
Cc1ccc(NC(=O)NCC(c2ccccc2)N(C)C)cc1 (stereo not given) | 107% (active) | – | inactive | inactive | inactive | inactive | inactive | inactive | inactive | – | inactive | – | inactive | inactive | inactive | inactive | 136% (active) | 38.5% (active) | inactive | –
COc1ccc(C(CNC(=O)c2cccc(NS(=O)(=O)c3ccc(Br)cc3)c2)N(C)C)cc1 (stereo not given) | 253% (active) | – | inactive | inactive | inactive | inactive | inactive | inactive | inactive | – | inactive | 29.9% (active) | inactive | inactive | inactive | inactive | 83% (active) | 35% (active) | – | –
CN(CCc1ccccn1)C(=S)Nc1cccc(S(=O)(=O)N(C)C)c1 | 111% (active) | inactive | inactive | inactive | inactive | inactive | inactive | inactive | inactive | inactive | inactive | 53.6% (active) | inactive | inactive | inactive | inactive | – | – | – | –
COc1ccc(N2CCN(Cc3nc4ccccc4n3C)CC2)cc1 | 154% (active) | inactive | inactive | inactive | inactive | inactive | inactive | inactive | inactive | inactive | inactive | – | inactive | inactive | inactive | inactive | – | – | inactive | –
O=C(NCc1ccccc1)C1=C[C@H](c2ccccc2)C[C@H](OCc2ccc(CO)cc2)O1 | 300% (active) | inactive | inactive | inactive | inactive | inactive | inactive | inactive | inactive | – | inactive | 178% (active) | inactive | inactive | inactive | inactive | – | 27% (active) | – | –
CN(C)C(CNC(=O)Nc1cccc(Cl)c1)c1cccnc1 (stereo not given) | – | – | inactive | inactive | inactive | inactive | inactive | inactive | inactive | – | inactive | – | inactive | inactive | inactive | inactive | 106% (active) | 30.5% (active) | inactive | inactive
COc1cccc(C(=O)OC2CCCN(C)C2)c1 (stereo not given) | 135% (active) | – | inactive | inactive | inactive | inactive | inactive | inactive | inactive | – | inactive | 48.9% (active) | inactive | inactive | inactive | inactive | 85% (active) | 43% (active) | – | –
O=C(Cc1cccc(F)c1F)NC1CCCN(Cc2ccc(Cl)cc2)C1 (stereo not given) | – | inactive | inactive | inactive | inactive | inactive | inactive | inactive | inactive | – | inactive | – | inactive | inactive | inactive | inactive | – | 37.5% (active) | inactive | inactive
COc1ccc(C(CNC(=O)CSc2ccccc2C)N(C)C)cc1 (stereo not given) | 74% (active) | – | inactive | inactive | inactive | inactive | inactive | inactive | inactive | – | inactive | – | inactive | inactive | inactive | inactive | 73% (active) | 55% (active) | inactive | –
O=C(NCc1ccccc1)C1=C[C@@H](C2CCCCC2)C[C@@H](OCc2ccc(CO)cc2)O1 | 183% (active) | inactive | inactive | inactive | inactive | inactive | inactive | inactive | inactive | – | inactive | 112% (active) | inactive | inactive | inactive | inactive | – | 30.5% (active) | – | –
CCN1CCN(c2ccc(S(=O)(=O)N3CCOCC3)cc2NC(=O)/C=C/c2ccc(OC)cc2OC)CC1 | 112% (active) | inactive | inactive | inactive | inactive | inactive | inactive | inactive | inactive | inactive | inactive | 6.55% (active) | inactive | inactive | inactive | inactive | – | – | – | –
